Assay outcomes: PubChem BioAssay, National Center for Advancing Translational Sciences (NCATS)
DT40 TDP1 no CPT: qHTS for Inhibitors of human tyrosyl-DNA phosphodiesterase 1 (TDP1): qHTS in cells in absence of CPT; DT40 Tdp1-/- hTDP1 cells, no CPT, ATP luminescence, 48 h; Potency, µM (doses to about 46.2 µM), without a hit: at the highest dose activity change, negative = growth inhibition, usual class: inhibitors; 15% of 420,000 active; AID 686978, 2013; also: potency is read from the fitted curve at half-maximal effect; nearly all actives have a fitted effect of over 55% in size
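No-CPT arm: Tdp1-/-;hTDP1 DT40 cells (400/well) plus compounds, incubated ≥48 hr at 37 °C. Readout CellTiter-Glo luminescence.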
HT1080-NT tox: qHTS for induction of synthetic lethality in tumor cells producing 2HG: qHTS for the HT-1080-NT fibrosarcoma cell line | HT-1080-NT fibrosarcoma viability, CellTiter-Glo ATP luminescence, 48 h | Potency, µM (doses to about 46.1 µM), for the others: at the top dose activity, negative = less viability, usual class: cytotoxic | 1.6% of 360,000 active | AID 686970, 2013;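 also: NT is the 2HG producing partner of a matched IDH1 knockdown line; potency is read from the fitted curve at half-maximal effect; 0% = DMSO-treated cells and -100% = media-only wells without cells; nearly all actives have a fitted effect of over 55% in size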
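A 48-hour cytotoxicity screen used HT-1080-NT cells plated 2 hours before compound delivery. ATP-based CellTiter-Glo luminescence measured viability, normalized to DMSO and no-cell controls.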
HT1080 IDH1KD tx: qHTS for induction of synthetic lethality in tumor cells producing 2HG: qHTS for the HT-1080-IDH1KD cell line | AID 686971, 2013 | HT-1080 IDH1 knockdown viability, ATP luminescence, 48 h | 2% of 360,000 active | Potency, µM (top dose mostly 46.1 µM), without a hit: at the top dose activity, negative = toxicity, usual class: cytotoxic;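 also: potency is read from the fitted curve at half-maximal effect; 0% = DMSO wells and -100% = cell-free medium wells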
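% activity derives from luminescence (CellTiter-Glo), normalised to DMSO and no-cell wells. HT-1080-IDH1KD cells, 750/well, had 48 h compound exposure at 37 °C.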
TDP1 cell CPT: qHTS for Inhibitors of human tyrosyl-DNA phosphodiesterase 1 (TDP1): qHTS in cells in presence of CPT; chicken DT40 Tdp1-/-;hTDP1 cells + 20 nM CPT, ATP luminescence, 48 h; Potency, µM (titrated, usually from 46.2 µM), for inactives: at the top dose activity change, negative = growth inhibition, usual class: inhibitors; 12% of 420,000 active; also: potency is read from the fitted curve at half-maximal effect; nearly all actives have a fitted effect of over 55% in size
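Cell growth measured by CellTiter-Glo luminescence after a minimum 48 h, 37 C compound exposure with 20 nM CPT in Tdp1-knockout DT40 cells stably expressing hTDP1, seeded 400/well; qHTS titration format.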
IL1B secr inh: qHTS for Inhibitors of Inflammasome Signaling: IL-1-beta AlphaLISA Primary Screen; THP-1 LPS/ATP IL-1B secretion, AlphaLISA, 16 h; active compounds read low; activity change, % at 57.5 µM; 4.7% of 360,000 active; AID 743279, 2014; in the data active = activity change below about -50%; inconclusive = mostly about -30% to -49%
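Secreted IL-1B measured by AlphaLISA bead assay after 16 h compound exposure of THP-1 cells; compounds (final up to 57.5 uM) added 1 h before LPS (250 ng/mL) and ATP (1.25 mM) stimulation; lower signal means less secretion.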
Starred values were filed as active, the others as inactive; ? = inconclusive; . = no result given; ! = a repeat was not active. Hits are enriched below; roughly 19% of the tested compounds scored in any of these assays. Unless noted, calls follow the shape of the dose curve; as a rule, active = well fitted curve in the direction sought with a large enough effect; inconclusive = small, poorly fitted or top-dose-only effect, or another doubt; inactive = no such curve, though single readings can be large; an effect the other way counts as inactive or inconclusive. Unless noted, % is scaled to controls: 0 for no effect and ±100 for the full control effect.

SMILES	DT40 TDP1 no CPT	HT1080-NT tox	HT1080 IDH1KD tx	TDP1 cell CPT	IL1B secr inh
CCOc1ccc(C=NNC(=O)c2ccc(-n3cnnn3)cc2)cc1	12.6%	0.5%	-3.1%	-1.0%	?
Cc1cc(C)c2nc(NC(=O)C3CSC4(C)CCC(=O)N34)sc2c1 (centres undefined)	3.66µM*	-9.4%	-9.9%	-44.9%	-0.2
COc1cc2nc(N3CCCN(C)CC3)nc(OC3CCN(C)CC3)c2cc1OC	14.1µM*	.	.	?	.
CC1(C)Cc2c(sc3c2c(=N)n(Cc2ccco2)c(=O)n3CC(=O)Nc2cccc(Cl)c2)CO1	20.6µM*	-18.5%	-21.5%	?	?
CCOC(=O)c1c(C)oc2ncnc(Nc3cccc(C(F)(F)F)c3)c12	6.0%	.	.	-0.8%	.
Cc1ccc(N)c(C(=O)CCCCC(=O)O)c1	-0.5%	7.6%	6.8%	2.4%	10.3
O=C(Nc1ccc2c(c1)OCCO2)C1c2ccccc2OCC(=O)N1CCc1ccccc1 (centres undefined)	-2.0%	5.5%	1.6%	-0.6%	-14.4
COc1ccc(N2CCN(Cc3cc(=O)oc4cc(-c5ccccc5)c(O)cc34)CC2)cc1	6.51µM*	-16.2%	-17.1%	5.8µM*	0.0
COC(=O)c1ccc(C2C(C#N)=C(N)Oc3cc(N)ccc32)cc1 (centres undefined)	-2.8%	-18.3%	-10.1%	0.92µM*	-13.6
Cc1ccc(OC(=O)c2cccc(S(=O)(=O)N3CCCC3)c2)c(-n2nc3ccccc3n2)c1	-23.8%	3.7%	18.5%	16.9%	9.4
O=C(Nc1nc2ccccc2[nH]1)NC1CCCCC1	2.5%	-3.7%	-18.5%	?	-14.1
O=C(CN1C(=O)C2CCCCN2c2ccc(C(=O)N3CCCC3)cc21)NCc1cccc(Cl)c1 (centres undefined)	5.8µM*	.	.	?	.
O=C1c2ccccc2C(=O)c2[nH]c(=O)[nH]c21	1.84µM*	9.2µM*	6.51µM*	2.06µM*	?
COc1cc(Nc2ncc3c(n2)CCN(Cc2cc(F)cc(F)c2)C3)cc(OC)c1	3.66µM*	.	.	4.61µM*	.
C=CCNC(=O)/C(C#N)=C/c1ccc(SC)cc1	?	0.7%	-1.6%	-6.3%	-57.4*
CCOC(=O)N1CCN(C(=O)c2ccccc2NC(=O)COc2ccccc2C)CC1	20.6µM*	-2.2%	-3.3%	?	0.0
CC[n+]1c(C)cc2c(sc3ccccc32)c1C	2.91µM*	5.17µM*	?	11.6µM*	5.6
O=C1NC(=Nc2ccccc2)S/C1=C\c1cccs1	?	3.5%	-4.6%	?	12.4
COC(=O)/C=C1\SC(=Nc2ccccc2)NC1=O	-5.0%	3.0%	1.6%	-15.7%	-65.4*
CCOC(=O)[C@]12CCCC=C1N(Cc1ccccc1)C(=O)[C@H](CC(=O)NCc1cccc(C(F)(F)F)c1)C2	?	29.1µM*	?	?	?
Cc1cc(C)nc(Nc2nc3ccccc3o2)n1	?	1.7%	-1.9%	-3.1%	-76.0*
COc1cc(SC)ccc1C(=O)NCC1CCCCC1	?	-2.4%	-7.9%	?	?
COc1ccc(NC(=O)N2CC3(CCN(C(=O)c4cc(C(F)(F)F)cc(C(F)(F)F)c4)CC3)C2)cc1	-6.4%	.	.	-2.6%	.
CC(C)COC(=O)N(C)C[C@H]1OCc2cnnn2CCCC(=O)N([C@@H](C)CO)C[C@H]1C	-5.5%	-16.7%	-13.1%	-5.9%	26.7
COC(=O)[C@@H](CC(C)C)N(Cc1ccccc1)S(=O)(=O)N(Cc1ccccc1)[C@@H](CC(C)C)C(=O)OC	11.2µM*!	-2.6%	-6.7%	20.6µM*	13.9
CCOC(=O)c1sc(NC(=O)CC(C)c2ccccc2)nc1C (centres undefined)	3.66µM*	?	9.2µM*	13µM*	13.7
